Unmarked numbers belong to inactive results.

UniProt Q9UKX5, sequence (Q9UKX5 whole entry): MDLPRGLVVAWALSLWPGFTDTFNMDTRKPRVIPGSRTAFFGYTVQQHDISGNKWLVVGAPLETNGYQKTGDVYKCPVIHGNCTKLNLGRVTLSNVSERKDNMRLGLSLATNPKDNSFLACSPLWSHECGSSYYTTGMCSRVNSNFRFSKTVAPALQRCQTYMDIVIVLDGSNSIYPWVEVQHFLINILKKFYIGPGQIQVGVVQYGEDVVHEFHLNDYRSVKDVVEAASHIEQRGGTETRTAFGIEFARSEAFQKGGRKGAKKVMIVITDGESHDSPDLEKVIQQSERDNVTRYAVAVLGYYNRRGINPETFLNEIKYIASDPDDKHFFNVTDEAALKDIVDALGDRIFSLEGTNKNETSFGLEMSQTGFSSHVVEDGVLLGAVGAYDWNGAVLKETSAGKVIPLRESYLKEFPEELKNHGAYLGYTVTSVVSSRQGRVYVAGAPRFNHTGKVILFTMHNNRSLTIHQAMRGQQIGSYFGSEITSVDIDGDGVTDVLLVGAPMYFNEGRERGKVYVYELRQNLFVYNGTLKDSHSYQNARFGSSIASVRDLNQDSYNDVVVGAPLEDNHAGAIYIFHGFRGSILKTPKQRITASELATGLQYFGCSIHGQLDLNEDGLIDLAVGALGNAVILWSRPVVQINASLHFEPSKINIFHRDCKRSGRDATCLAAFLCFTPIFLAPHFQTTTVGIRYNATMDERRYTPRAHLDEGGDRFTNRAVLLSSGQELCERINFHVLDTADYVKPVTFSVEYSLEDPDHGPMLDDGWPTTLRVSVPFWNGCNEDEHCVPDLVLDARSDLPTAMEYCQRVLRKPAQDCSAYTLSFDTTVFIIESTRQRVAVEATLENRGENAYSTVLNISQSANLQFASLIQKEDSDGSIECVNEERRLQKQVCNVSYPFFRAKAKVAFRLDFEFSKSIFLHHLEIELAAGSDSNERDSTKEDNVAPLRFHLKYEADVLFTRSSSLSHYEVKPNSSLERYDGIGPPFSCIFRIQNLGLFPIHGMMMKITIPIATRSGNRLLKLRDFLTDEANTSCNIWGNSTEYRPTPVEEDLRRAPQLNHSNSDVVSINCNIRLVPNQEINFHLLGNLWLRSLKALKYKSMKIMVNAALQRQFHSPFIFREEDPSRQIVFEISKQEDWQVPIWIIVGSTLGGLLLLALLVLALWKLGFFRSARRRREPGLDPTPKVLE
UniProt P52803, sequence (P52803 whole entry): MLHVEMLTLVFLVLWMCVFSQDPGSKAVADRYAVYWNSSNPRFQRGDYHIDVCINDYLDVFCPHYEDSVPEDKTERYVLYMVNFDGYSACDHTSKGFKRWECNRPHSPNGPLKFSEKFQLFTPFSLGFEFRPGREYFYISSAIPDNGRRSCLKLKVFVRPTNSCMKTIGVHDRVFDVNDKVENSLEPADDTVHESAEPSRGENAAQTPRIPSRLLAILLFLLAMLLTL
UniProt P52272, sequence (P52272 whole entry): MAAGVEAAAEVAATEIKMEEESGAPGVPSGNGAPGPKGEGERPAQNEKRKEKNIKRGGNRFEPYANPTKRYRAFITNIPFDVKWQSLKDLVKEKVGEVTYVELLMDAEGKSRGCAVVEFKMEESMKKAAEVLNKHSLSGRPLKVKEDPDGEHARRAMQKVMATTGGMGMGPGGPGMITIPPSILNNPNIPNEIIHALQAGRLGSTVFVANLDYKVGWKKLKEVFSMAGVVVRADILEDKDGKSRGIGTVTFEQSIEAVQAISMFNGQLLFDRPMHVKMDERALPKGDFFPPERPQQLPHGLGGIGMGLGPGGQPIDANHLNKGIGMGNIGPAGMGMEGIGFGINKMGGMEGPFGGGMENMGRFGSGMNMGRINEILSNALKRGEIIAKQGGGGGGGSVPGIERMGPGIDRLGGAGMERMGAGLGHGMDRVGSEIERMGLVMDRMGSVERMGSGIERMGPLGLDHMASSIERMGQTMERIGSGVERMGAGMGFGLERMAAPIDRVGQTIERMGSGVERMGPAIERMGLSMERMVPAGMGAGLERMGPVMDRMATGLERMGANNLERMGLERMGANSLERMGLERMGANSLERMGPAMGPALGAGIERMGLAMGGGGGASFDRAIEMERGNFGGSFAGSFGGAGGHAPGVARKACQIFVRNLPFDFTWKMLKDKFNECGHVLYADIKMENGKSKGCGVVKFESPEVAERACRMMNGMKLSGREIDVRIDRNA
UniProt P37802, sequence (P37802 whole entry): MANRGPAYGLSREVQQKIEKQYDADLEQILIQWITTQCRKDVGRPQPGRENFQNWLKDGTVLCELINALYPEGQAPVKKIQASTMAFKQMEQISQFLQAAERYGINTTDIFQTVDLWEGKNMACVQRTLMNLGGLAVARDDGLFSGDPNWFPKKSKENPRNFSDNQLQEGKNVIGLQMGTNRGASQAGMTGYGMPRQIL
UniProt P67936, sequence (P67936 whole entry): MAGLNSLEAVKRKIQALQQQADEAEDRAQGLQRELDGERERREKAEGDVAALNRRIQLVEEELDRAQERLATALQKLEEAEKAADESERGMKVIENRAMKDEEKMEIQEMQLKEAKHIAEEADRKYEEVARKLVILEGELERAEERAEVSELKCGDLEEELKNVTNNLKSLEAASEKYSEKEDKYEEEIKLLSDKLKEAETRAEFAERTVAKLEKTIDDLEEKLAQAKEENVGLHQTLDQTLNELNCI
UniProt P13010, sequence (P13010 whole entry): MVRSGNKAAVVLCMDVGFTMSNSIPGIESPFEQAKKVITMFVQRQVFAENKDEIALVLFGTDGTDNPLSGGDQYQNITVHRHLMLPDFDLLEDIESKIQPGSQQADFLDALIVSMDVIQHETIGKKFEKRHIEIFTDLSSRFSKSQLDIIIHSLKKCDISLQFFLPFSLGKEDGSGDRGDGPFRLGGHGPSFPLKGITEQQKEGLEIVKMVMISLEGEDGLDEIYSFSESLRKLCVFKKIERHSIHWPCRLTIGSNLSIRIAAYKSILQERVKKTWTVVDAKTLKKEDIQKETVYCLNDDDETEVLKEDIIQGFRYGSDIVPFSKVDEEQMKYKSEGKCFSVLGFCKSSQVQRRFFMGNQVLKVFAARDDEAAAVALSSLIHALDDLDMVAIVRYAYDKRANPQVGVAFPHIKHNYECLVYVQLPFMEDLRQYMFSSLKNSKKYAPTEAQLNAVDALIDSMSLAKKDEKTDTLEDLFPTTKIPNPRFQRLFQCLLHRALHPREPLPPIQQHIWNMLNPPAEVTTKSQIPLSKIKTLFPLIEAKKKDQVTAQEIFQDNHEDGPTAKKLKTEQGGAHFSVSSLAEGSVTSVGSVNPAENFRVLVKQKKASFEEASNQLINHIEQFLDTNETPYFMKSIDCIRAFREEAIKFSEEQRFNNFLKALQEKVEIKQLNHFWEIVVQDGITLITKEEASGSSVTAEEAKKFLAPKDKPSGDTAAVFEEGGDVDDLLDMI
UniProt Q15375, sequence (Q15375 whole entry, looked up): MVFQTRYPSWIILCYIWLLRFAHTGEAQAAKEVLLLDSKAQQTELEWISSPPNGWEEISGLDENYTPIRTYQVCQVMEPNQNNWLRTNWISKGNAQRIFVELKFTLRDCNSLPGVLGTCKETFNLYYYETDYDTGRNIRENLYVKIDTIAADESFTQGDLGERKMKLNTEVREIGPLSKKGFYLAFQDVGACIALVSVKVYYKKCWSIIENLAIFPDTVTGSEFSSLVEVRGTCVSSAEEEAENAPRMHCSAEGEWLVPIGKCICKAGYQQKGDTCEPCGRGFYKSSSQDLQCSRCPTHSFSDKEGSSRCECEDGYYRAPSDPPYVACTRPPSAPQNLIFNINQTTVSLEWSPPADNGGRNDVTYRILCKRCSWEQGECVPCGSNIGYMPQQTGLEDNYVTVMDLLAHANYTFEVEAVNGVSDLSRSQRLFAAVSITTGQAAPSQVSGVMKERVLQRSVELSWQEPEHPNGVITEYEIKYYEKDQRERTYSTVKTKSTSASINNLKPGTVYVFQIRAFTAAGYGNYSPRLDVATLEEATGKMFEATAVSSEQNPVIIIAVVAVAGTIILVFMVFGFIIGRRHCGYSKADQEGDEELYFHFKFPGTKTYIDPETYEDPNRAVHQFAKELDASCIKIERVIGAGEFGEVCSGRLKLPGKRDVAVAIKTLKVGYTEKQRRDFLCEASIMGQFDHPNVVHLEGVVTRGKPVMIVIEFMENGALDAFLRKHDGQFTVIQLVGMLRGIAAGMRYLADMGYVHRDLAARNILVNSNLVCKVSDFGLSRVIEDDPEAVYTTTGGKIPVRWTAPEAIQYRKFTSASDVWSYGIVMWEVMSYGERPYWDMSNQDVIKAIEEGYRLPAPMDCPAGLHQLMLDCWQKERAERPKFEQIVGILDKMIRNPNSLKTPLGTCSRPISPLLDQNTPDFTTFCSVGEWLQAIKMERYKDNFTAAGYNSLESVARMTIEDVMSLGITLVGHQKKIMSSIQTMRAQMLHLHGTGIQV
UniProt P05141, sequence (P05141 whole entry): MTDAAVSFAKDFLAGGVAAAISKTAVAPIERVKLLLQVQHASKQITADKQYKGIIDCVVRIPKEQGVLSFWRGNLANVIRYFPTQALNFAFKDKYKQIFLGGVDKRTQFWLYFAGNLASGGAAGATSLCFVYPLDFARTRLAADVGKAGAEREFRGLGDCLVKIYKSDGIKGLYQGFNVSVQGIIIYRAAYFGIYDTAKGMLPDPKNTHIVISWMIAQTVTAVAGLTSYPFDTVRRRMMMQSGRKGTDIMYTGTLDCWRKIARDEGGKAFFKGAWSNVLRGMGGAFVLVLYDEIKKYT
UniProt P27105, sequence (P27105 whole entry): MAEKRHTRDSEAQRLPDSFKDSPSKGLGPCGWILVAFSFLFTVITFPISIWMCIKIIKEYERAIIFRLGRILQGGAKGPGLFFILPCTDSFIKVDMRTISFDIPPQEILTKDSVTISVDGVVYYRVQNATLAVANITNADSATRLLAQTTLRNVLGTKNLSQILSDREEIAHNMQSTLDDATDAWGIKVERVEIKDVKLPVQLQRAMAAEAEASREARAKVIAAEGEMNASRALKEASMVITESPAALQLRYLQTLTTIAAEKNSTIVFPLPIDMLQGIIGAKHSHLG

Compound in this assay: C#CCNC(=O)CCSSCCC(=O)NCCc1ccc(C=O)c(C=O)c1
The assay is described as follows: lysine labeling ratio R10:1 (500 µM / 50 µM probe), SILAC-ABPP in living cells; higher = lower intrinsic lysine reactivity toward the probe, active = 2 or less. The conditions noted are these: HeLa; probe concentrations 500 vs 50 µM. A digest of the protocol:
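Measurements came from LC-MS/MS on a TIMS-TOF Pro of mixed SILAC light and heavy HeLa lysates after click to biotin-azide, trypsin digestion, neutravidin capture, DTT release and alkylation. Before lysis, the living cells sat in PBS at room temperature with 50 µM or 500 µM of an alkyne-tagged, disulfide-linked lysine probe, and labels were swapped forward and reverse. R per lysine is the median across both swap directions of the filtered median high-probe/low-probe MS1 peptide ratio. The cap is 20.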
In the case of “L1CAM (lysine site: K301) (UniProt P32004)”, the “lysine labeling ratio R10:1” value was 4.21. The figure for “TKT (lysine site: K283) (UniProt P29401)” is 7.35.

Consider UniProt P62263 (lysine site: K125), for which the “lysine labeling ratio R10:1” value was 5.61. The figure for “STOM (lysine site: K235) (UniProt P27105)” is 4.28; for “DYNC1H1 (lysine site: K4171) (UniProt Q14204)” it is 2.12; for “TALDO1 (lysine site: K321) (UniProt P37837)” it is 0.79 (active). Under “EPHA7 (lysine site: K272) (UniProt Q15375)” stands 2.33; under “SLC25A5 (lysine site: K63) (UniProt P05141)”, 3.19.

With “ARPC2 (lysine site: K275) (UniProt O15144)”, the “lysine labeling ratio R10:1” value is 2.12. With “PFKP (lysine site: K109) (UniProt Q01813)”, the “lysine labeling ratio R10:1” value was 1.5 (active). In the case of UniProt P52803 (lysine site: K180), the “lysine labeling ratio R10:1” value was 6.21. As to “TAGLN2 (lysine site: K154) (UniProt P37802)”, the “lysine labeling ratio R10:1” value was 1.43 (active). Regarding UniProt Q15149 (lysine site: K2396), the “lysine labeling ratio R10:1” value was 2.3. Under UniProt Q9UKX5 (lysine site: K223) stands 2.86; under “TPM4 (lysine site: K44) (UniProt P67936)”, 1.15 (active). The figure for “HNRNPM (lysine site: K381) (UniProt P52272)” is 5.22; for “XRCC5 (lysine site: K648) (UniProt P13010)” it is 1.9 (active).

The record behind these values is the supplement of paper PMC11001985.
